Screening results (PubChem BioAssay)
Hits are enriched below; roughly 0.36% of the tested compounds scored in any of these assays.
RGS4 inh: blocks human RGS4-accelerated GTP hydrolysis; 0.039% of 390,000 active; Transcreener GDP fluorescence polarization, RGS4-accelerated GTP hydrolysis; Potency, µM (doses to about 114 µM), for the others: at the highest dose activity change, negative = inhibition, actives largely listed as inhibitors; P49798; note: potency is the fitted concentration of half-maximal effect; % is set by controls: 0 for no effect and ±100 for the full control effect; nearly all actives have a fitted effect of over 75% in size
Target sequence (P49798 whole entry, looked up): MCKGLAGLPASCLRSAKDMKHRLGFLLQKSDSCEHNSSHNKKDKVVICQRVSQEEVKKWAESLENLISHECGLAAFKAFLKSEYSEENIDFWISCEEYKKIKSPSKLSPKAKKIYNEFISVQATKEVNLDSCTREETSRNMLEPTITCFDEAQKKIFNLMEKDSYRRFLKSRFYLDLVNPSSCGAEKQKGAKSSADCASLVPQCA
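MLSMR compounds (23 nl, pin-transferred) preincubated 10 min at room temperature with a 500nM (2x) first reagent, then RGS4 at 900nM (2x) plus Transcreener GDP mix added; fluorescence polarization (620/688 nm) read before and after 90 min at 30 °C.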
ERG Ets-DNA blk: ERG Ets/DNA interaction inhibition | fluorescence polarization, His-ERG Ets domain / labelled DNA | 0.028% of 370,000 active | P11308 | Potency, µM (highest dose often 76.9 µM), for inactives: at the top dose FP activity, negative = inhibition, most hits filed as inhibitors | AID 624246; active = well fitted inhibition curve with a large enough effect in the polarisation, with a control signal flat; inconclusive = small, poorly fitted or top-dose-only effect, or effect the other way, or a change in a side signal; inactive = no such curve, though single readings can be large or run the other way; the % refers to the polarisation;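 note: polarization taken with two DNA probes labelled with fluorescein and Texas red; potency is the fitted concentration of half-maximal effect; % of control where 0% means no effect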
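His-tagged ERG Ets domain (1 uM in the protein solution; 300mM KCl, 50mM Tris-HCl, 1mM EDTA, 1mM DTT, pH 7.5) received compound, then a probe mix of 5 nM fluorescein-DNA and 100nM Texas-615-DNA. Fluorescence polarization was read for both dyes.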
PTHR1 agonist: activates the human parathyroid hormone receptor PTHR1 | 0.075% of 410,000 active | Potency, µM (series often up to 115 µM), without a hit: top-dose activation, most hits filed as activators | HEK293 GP2 PTHR1 cells, GloSensor cAMP luminescence, 1 h; note: potency is the fitted concentration of half-maximal effect; nearly all actives have a fitted effect of over 55% in size
Target sequence (Q03431 whole entry, looked up): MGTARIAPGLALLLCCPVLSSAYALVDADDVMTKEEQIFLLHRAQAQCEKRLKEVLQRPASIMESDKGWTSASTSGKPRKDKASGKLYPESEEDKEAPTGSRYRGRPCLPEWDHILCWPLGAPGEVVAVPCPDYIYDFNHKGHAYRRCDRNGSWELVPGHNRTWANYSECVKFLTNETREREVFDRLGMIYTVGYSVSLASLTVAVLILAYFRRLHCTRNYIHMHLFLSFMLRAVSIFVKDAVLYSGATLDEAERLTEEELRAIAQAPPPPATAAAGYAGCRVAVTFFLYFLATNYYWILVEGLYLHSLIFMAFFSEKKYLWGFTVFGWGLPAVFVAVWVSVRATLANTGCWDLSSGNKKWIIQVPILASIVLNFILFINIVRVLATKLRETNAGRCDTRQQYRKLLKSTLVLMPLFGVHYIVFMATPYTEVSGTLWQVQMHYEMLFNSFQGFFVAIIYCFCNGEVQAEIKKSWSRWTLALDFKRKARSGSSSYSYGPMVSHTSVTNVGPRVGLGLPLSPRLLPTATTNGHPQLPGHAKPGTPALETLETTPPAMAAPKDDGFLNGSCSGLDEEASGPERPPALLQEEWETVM
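HEK-293-derived GP2 cells expressing PTHR1 and a GloSensor cAMP reporter, 3,000/well, plated overnight, given luciferin plus IBMX (each 0.5 mM as added) for 1 h at 37 °C, then compound for 1 h at 37 °C. Luminescence was read after 15 min at room temperature.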
Mm-Cpn inhibitor: inhibitors of Methanococcus maripaludis chaperonin TRiC (MmCpn) | 0.031% of 330,000 active | purified Mm-Cpn ATPase, ADP Transcreener TR-FRET | Potency, µM (doses to about 76.9 µM), for the others: at the highest dose activity, negative = inhibition, actives largely listed as inhibitors | AID 504842; note: potency is the fitted concentration of half-maximal effect; % is set by controls: 0 for no effect and ±100 for the full control effect; nearly all actives have a fitted effect of over 80% in size
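Purified archaeal Mm-CPN (25nM final) preincubated 10 min at 37degC with compound, then 10uM ATP for 30 min at 37degC; ADP measured by HTRF Transcreener TR-FRET; buffer 30 mM TRIS pH 7.4, 100mM KCl, 5mM MgCl2, 1mM DTT.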
CCT modulator: changes cytosolic chaperonin activity. purified chaperonin ATPase assay, HTRF ADP detection, 30 min. activity change, % (concentration not given with the values), hits read low. 0.3% of 360,000 active; in the data active = activity change below about -30%; note: % is set by controls: 0 for no effect and ±100 for the full control effect
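We incubate TRiC, 40 or 20 nM final, with library compounds at 76 uM and 10 uM ATP for 30 min at 37 °C. ADP formed is detected with Transcreener HTRF reagents after 30 min at room temperature.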
An asterisk follows results filed as active; i = inactive; ? = inconclusive; · = not tested or not shown; ! = a repeat was not active; [ ] = another dose, or the depositor's remark. Unless noted, calls come from the whole dose curve; as a rule, active = well fitted curve in the direction sought with a large enough effect; inconclusive = small, poorly fitted or top-dose-only effect, or another doubt; inactive = no such curve, though single readings can be large; an effect the other way counts as inactive or inconclusive.

SMILES | RGS4 inh | ERG Ets-DNA blk | PTHR1 agonist | Mm-Cpn inhibitor | CCT modulator
COc1cc(OC)c(C(=O)CCC(=O)O)cc1OC | 28.0% | · | 23.1% | -0.7% | -31.0*
CCn1cc(S(=O)(=O)c2ccccc2)c(=O)c2cc(F)c(N3CCN(c4ccccc4)CC3)cc21 | 20.7% | 3.9% | 23.4% | · | ·
C=Cc1c(C)c2cc3[nH]c(cc4nc(cc5nc(cc1[nH]2)C(C)=C5CCC(=O)O)C(CCC(=O)O)=C4C)c(C)c3C=C | 9.47µM*! | 3.1% | -1.7% | -23.1% | -3.9
COCCn1c(C)c(C)c(S(=O)(=O)c2ccccc2)c1N | 11.4% | 35.5µM* | i | -1.7% | 0.0
Cc1sc2nc(SCc3ccccc3)n(Cc3ccco3)c(=O)c2c1C | -7.4% | -4.6% | i | -1.5% | -1.0
COC(=O)c1cc(NCc2cccs2)ccc1N1CCOCC1 | -16.1% | -7.2% | i | -3.9% | -1.1
Cc1ccc(/C(O)=C2\C(=O)C(=O)N(CCN(C)C)C2c2ccccc2F)cc1 (configuration not stated) | 17.7% | -1.7% | i | -4.2% | -1.8
COC(=O)c1c(NC(=O)c2nc(SCc3ccccc3C)ncc2Cl)sc2c1CCCC2 | -5.4% | 8.4% | 22.2% | · | ·
C(=N\NC1=Nc2cccc3cccc1c23)/c1cccnc1 | -17.2% | 28.2% | -16.3% | -13.7% | -69.6*
C=CCNC(=S)Nc1cccc2[nH]ncc12 | -5.4% | -7.8% | i | -2.6% | -32.4*
CCn1c(C)nc2cc(S(=O)(=O)C(F)(F)C(F)C(F)(F)F)ccc21 (configuration not stated) | -1.6% | -7.9% | -45.4% | 0.0% | -48.2*
N#Cc1cccc(-c2csc(N3CCC(C(N)=O)CC3)n2)c1 | · | · | · | -2.3% | ·
O=C(N/N=C/c1c[nH]c2ccccc12)c1cccs1 | 2.0% | 0.8% | -0.8% | 2.9% | -39.6*
C=CCCN(Cc1ccc(OC)cc1)S(=O)(=O)c1ccccc1Br | -4.9% | · | · | · | ·
Cc1ccc(CSc2nc3sc(C)c(C)c3c(=O)n2Cc2ccco2)cc1 | 3.8% | 2.5% | i | -3.4% | -30.7*
CCCCSc1cnn(-c2ccccc2)c(=O)c1SCCCC | 53.7% | -3.4% | i | 39.8µM* | -2.5
CC(NC(=O)COC(=O)c1cn(-c2ccccc2)nc1-c1cccs1)c1ccccc1 (configuration not stated) | -11.8% | -4.1% | -1.7%[57.5 µM] | 50.1µM* | -1.3
Cc1ccc(CNC(=O)CCS(=O)(=O)c2ccc(Br)cc2)cc1 | -24.9% | -6.6% | i | 0.8% | 2.5
CC(C)N(C(=O)[C@H]1C[C@H](CC(=O)NC(C)(C)C)C(=O)N2CCc3c([nH]c4cc(-c5ccco5)ccc34)[C@]12C)C(C)C | ? | 8.6% | -16.7% | -1.7% | -41.5*
Cc1ccc(OCC(=O)N2CCN(C(=O)CCC3CCCC3)CC2)cc1 | 4.7% | -12.4% | i | 0.4% | -75.9*
O=C(CCNC(=O)C1CCN(S(=O)(=O)c2ccccc2)CC1)NCc1ccc(Cl)cc1Cl | -21.3% | -0.1% | -22.0% | -5.9% | -24.6
CC(=Nc1ccccc1)C1=C(O)C(Cc2ccc(O)cc2)NC1=O (configuration not stated) | 7.6% | -7.8% | ? | · | -68.1*
CC(C)=CC[C@@H](O)C1=CC(=O)c2c(O)ccc(O)c2C1=O | i | · | · | · | ·
O=C1c2cccnc2C(O)N1Cc1ccc(F)cc1 (configuration not stated) | 27.6% | -13.0% | ? | 0.3% | -31.9*
Nc1nc(Cl)nc2c1ncn2[C@@H]1O[C@H](COP(=O)(O)OP(=O)(O)OP(=O)(O)O)[C@@H](O)[C@H]1O | 0.532µM* | · | · | · | ·
SMILES | RGS4 inh | ERG Ets-DNA blk | PTHR1 agonist | Mm-Cpn inhibitor | CCT modulator
O=C(CCCCCn1c(=S)[nH]c2ccc(N3CCOCC3)cc2c1=O)NCc1cccc(Cl)c1 | -37.1% | 3.4% | -22.2% | 0.5% | -50.4*
CCOc1ccc(S(=O)(=O)N2CCC(N3CCN(Cc4ccc(F)cc4)C(=O)C3=O)CC2)cc1 | -18.4% | 5.4% | -5.0% | · | ·
O=C(Nc1ccc(Cl)c(Cl)c1)c1ccccc1 | 0.1% | -1.8% | -28.5% | 0.6% | -49.8*
O=C(COC(=O)/C=C/c1ccccc1Cl)NCCc1ccc(Cl)cc1Cl | -33.1% | -16.5% | -6.0% | 2.1% | -39.1*
O=C(Nc1ccccc1)c1sc(Cl)nc1-c1ccccc1 | 1.8% | 57.5% | -11.4% | ? | 0.5
O=C(NCc1ccncc1)C12CC3CC(CC(C3)C1)C2 | -22.3% | -0.5% | -24.2%[57.5 µM] | 1.4% | -84.3*
CC1CCCCC1NC(=S)NC(=O)c1sc2ccccc2c1Cl (configuration not stated) | -10.4% | -1.4% | -24.7% | ? | -46.9*
CCOC(=O)C1=C(CN2CCCCC2)NC(=O)NC1c1ccc(C)cc1 (configuration not stated) | 4.5% | 0.7% | i | · | ·
O=C(Cc1ccccc1)Nc1ccc(Cl)cn1 | 15.6% | -7.0% | -40.8% | 0.4% | 2.4
COc1ccc(C2CC(=O)c3cc(-c4nc(-c5ccc(C)cc5)cs4)c(=O)[nH]c3C2)cc1 (configuration not stated) | -4.6% | -2.8% | -22.9% | · | ·
CCCCSc1nnc2c(n1)OC(c1ccc(Br)s1)Nc1ccccc1-2 (configuration not stated) | -27.0% | -8.6% | i | · | ·
CCOC(=O)c1c(P(=O)(N2CCOCC2)N2CCOCC2)noc1N | -2.7%[11.4 µM] | 2.9% | i | -0.3% | -54.3*
CCN(CC)S(=O)(=O)c1ccc(C)c(NC(=O)COc2ccc3c(C)cc(=O)oc3c2)c1 | 7.0% | -6.4% | -34.1% | 2.8% | -1.3
C/C=C/c1ccc(OCCCCN2CC(C)CC(C)C2)c(OC)c1 (configuration not stated) | 10.8% | 6.9% | -8.8% | -5.8%[15.4 µM] | -0.1
C/C(=N\N=C1\NC(=O)C(CC(=O)Nc2ccc(C)c(Cl)c2)S1)C(C)(C)C (configuration not stated) | -34.0% | ? | -3.3% | 3.2% | -44.5*
COc1ccccc1/C=C/CN1CCC(Oc2cc(C(=O)NC3CC3)ccc2OC)CC1 | 20.3% | 5.6% | i | 1.6% | -33.8*
COc1cc(NC(=O)c2csc(-c3ccncc3)n2)cc(C(=O)Nc2cccc(C(F)(F)F)c2)c1 | -1.6% | 6.9% | -20.7% | -5.1% | -34.8*!
Cc1ccc(S(=O)(=O)CC(CN2CCOCC2)N2CCOCC2)cc1 (configuration not stated) | -17.0% | 13.5% | i | -2.8% | -11.8
CC(C)CN1CCNC(=O)C1CC(=O)NCCc1cnn(-c2ccccc2)c1 (configuration not stated) | -24.5% | -3.7% | i | 1.5% | 1.2
O=C(CCC1CCCC1)N1CCN(C(=O)COc2ccccc2)CC1 | -22.2%[11.4 µM] | -3.4% | -21.6% | 0.5% | 0.3
Cc1cc(C)c(NS(=O)(=O)c2ccc(-c3cnc(C4CC4)o3)cc2)c(C)c1 | -1.7% | -4.0% | i | · | ·
O=C1Cc2cc(CCN3CCN(c4nsc5ccccc45)CC3)c(Cl)cc2N1 | 16.8µM* | · | · | -1.1% | ·
O=c1c2ccccc2oc2cc(-c3ccc4cc[nH]c4c3)ccc12 | 2.9% | 1.3% | -12.3% | 2.0% | -43.8*
CC(=O)Nc1ccc(N(CC(O)Cn2c3ccccc3c3ccccc32)S(=O)(=O)c2ccc(C)cc2)cc1 (configuration not stated) | -1.2% | 9.9% | i | -16.8% | -46.0*
COc1ccc(CNC(=O)CNC(=O)c2ccc(Br)o2)cc1OC | 9.4% | 2.1% | i | -0.1% | -106.7*
